Screening results deposited in PubChem by Broad Institute.
Sampled rows, rich in hits. Any-hit rate of the full collection: about 6.7%.
C diff growth – inhibitors of Clostridium difficile growth. growth activity, negative = inhibition, % at 16 µg/mL (by protocol). Clostridium difficile clinical isolate growth, OD600, 24 h; active compounds read low. hit rate 0.25% among 86,000;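 active means mean growth activity at or below -80% and every replicate also at or below -80%; inconclusive means mean at or below -80% but some replicate above -80%; inactive means mean growth activity above -80%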;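 further: 0% = DMSO wells and -100% = levofloxacin 16 µg/mL wells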
T cruzi growth-1 – T. cruzi proliferation inhibition; AID 624255; hit rate 5.9% among 77,000; inhibition, % at 8.34 µM; T. cruzi beta-gal in NIH3T3, GalScreen luminescence, 90 h;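 active means mean inhibition above about 93%, with at least 55% of replicates each passing it, limit read from the data, passing the limit was not always enough; inconclusive means only one of those two conditions holds; inactive means neither condition holds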
Pf Dd2 growth – P. falciparum Dd2 growth inhibition; activity change, % at 10 µM; SYBR Green, 72 h; active compounds read low; AID 1159554; hit rate 2.3% among 94,000; in the data active means activity change below about -80%; inconclusive means no clear call, values can overlap the other calls
T cruzi growth-2 – blocks T. cruzi growth in NIH3T3 host cells; shares compounds with T cruzi growth-1; T. cruzi beta-gal in NIH3T3, GalScreen luminescence, 90 h; inhibition, % at 8.35 µM; hit rate 72% among 5,600; AID 651739;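 active means mean replicate inhibition above about 95% and at least 55% of replicates individually reaching it, limit read from the data; inconclusive means only one of the two criteria is met; inactive means neither criterion is met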
T cruzi growth-3 – inhibitors of T. cruzi proliferation; shares compounds with T cruzi growth-1; T. cruzi beta-gal in NIH3T3, GalScreen luminescence, 90 h; inhibition, % at 2.09 µM; hit rate 21% among 5,600; AID 651740;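 active means mean inhibition above about 95%, with at least 55% of replicates also reaching it, limit read from the data; inconclusive means meets just one of the two conditions; inactive means meets neither condition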;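 further: plate controls were neutral control median for no effect and positive control median for full effect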
3T3 cytotox – cytotoxicity in mouse NIH/3T3 fibroblasts; shares compounds with T cruzi growth-1; NIH/3T3 viability, CellTiter-Glo ATP luminescence, 90 h; cytotoxicity (signal decrease), % at 8.35 µM; hit rate 14% among 5,600; AID 651742;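 active means mean signal decrease across replicates above about 35% based on untreated-well scatter, with enough replicates individually passing, limit read from the data; inconclusive means no rule stated though some were filed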;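 further: 0% = median of neutral control wells and 100% = median of positive control wells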
3T3 cytotox 2 – kills mouse NIH/3T3 fibroblasts. shares compounds with T cruzi growth-1. NIH/3T3 viability, CellTiter-Glo ATP luminescence, 90 h. inhibition, % at 24.9 µM. hit rate 56% among 5,600;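 active means mean loss of cell viability signal at or above a set limit, and enough replicates individually reaching it; inconclusive means meets only the mean limit or only the replicate share; inactive means meets neither condition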;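 further: 0% = median of neutral control wells and 100% = median of positive control wells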
Active calls of the source: *; ? = inconclusive; . = no result shown; ! = not confirmed by another sample.

SMILES	C diff growth	T cruzi growth-1	Pf Dd2 growth	T cruzi growth-2	T cruzi growth-3	3T3 cytotox	3T3 cytotox 2
C[C@H]1CCCCO[C@H](CN(C)C(=O)NC2CCCCC2)[C@@H](C)CN([C@@H](C)CO)C(=O)c2cc(NC(=O)Cc3ccccc3)ccc2O1	-9	54	-65	.	.	.	.
O=C(Nc1cccc(F)c1)N[C@H]1CC[C@@H](CCNS(=O)(=O)c2cccc(Cl)c2)O[C@@H]1CO	.	16	-19	.	.	.	.
C[C@H]1CN([C@@H](C)CO)S(=O)(=O)c2ccc(-c3ccccc3F)cc2O[C@@H]1CN(C)S(C)(=O)=O	-10	-48	15	.	.	.	.
C[C@@H]1CCCCO[C@@H](CN(C)Cc2ccc(Cl)c(Cl)c2)[C@@H](C)CN([C@@H](C)CO)C(=O)c2cc(NC(=O)Nc3cccc4ccccc34)ccc2O1	8	124*	-32	96*	103*	-3	-2
O=C(C[C@@H]1CC[C@@H](NS(=O)(=O)c2ccccc2)[C@@H](CO)O1)NCc1ccncn1	2	-28	17	.	.	.	.
CS(=O)(=O)N1CC(=O)N2[C@H](CO)[C@H](c3ccc(C#Cc4ccccc4)cc3)[C@@H]2C1	1	.	-12	.	.	.	.
C[C@@H]1CN([C@H](C)CO)S(=O)(=O)c2ccc(C#Cc3ccc(F)cc3)cc2O[C@H]1CN(C)C	9	-36	-5	.	.	.	.
COC(=O)C[C@@H]1CC[C@@H]2[C@@H](COc3ccc(NC(=O)Nc4ccc(C#N)cc4)cc3C(=O)N2C)O1	7	74	5	.	.	.	.
C[C@H](CO)N1C[C@H](C)[C@H](CN(C)S(=O)(=O)c2ccccc2)OCCCC[C@H](C)Oc2ccc(NC(=O)Nc3ccccc3)cc2C1=O	.	100*	-36	108*	65	-10	54*
C[C@@H]1CN([C@H](C)CO)C(=O)c2cc(C#CCN(C)C)cnc2O[C@@H]1CN(C)Cc1ccc(-c2ccccc2)cc1	12	63	.	.	.	.	.
C/C=C/c1ccc2c(c1)O[C@H](CN(C)S(=O)(=O)c1ccc(C)cc1)[C@H](C)CN([C@H](C)CO)S2(=O)=O	4	117*	-11	107*	52	6	78*
CO[C@@H]1CN(C)C(=O)c2cc(NC(=O)c3ccc(Oc4ccccc4)cc3)ccc2OC[C@H](C)NC[C@H]1C	-5	1	-76	.	.	.	.
Cc1noc(C)c1NC(=O)Nc1ccc2c(c1)C(=O)N([C@H](C)CO)C[C@@H](C)[C@H](CN(C)Cc1ccc(C(F)(F)F)cc1)OCCCC[C@H](C)O2	11	?	-57	114*	30	-8	69*
O=C(C[C@H]1CC[C@@H](NC(=O)Nc2ccc(C(F)(F)F)cc2)[C@H](CO)O1)NCCN1CCCC1	.	-8	-20	.	.	.	.
O=C(c1ccccc1F)N1CC(=O)N2[C@@H](CO)[C@H](c3ccc(-c4ccc(F)cc4)cc3)[C@@H]2C1	2	.	-1	.	.	.	.
C[C@H]1CN([C@@H](C)CO)C(=O)c2cc(C#CC3CCCCC3)cnc2O[C@H]1CN(C)C(=O)Cc1ccccn1	-12	.	0	.	.	.	.
COCC(=O)Nc1ccc2c(c1)C(=O)N(C)C[C@@H](OC)[C@@H](C)CN(Cc1ccccn1)[C@@H](C)CO2	.	-15	-3	.	.	.	.
O=C(Nc1ccc(C(F)(F)F)cc1)Nc1ccc2c(c1)[C@H]1C[C@H](CC(=O)N3CCc4ccccc4C3)O[C@H](CO)[C@H]1O2	22	?	-70	85	110*	54*	106*
C[C@@H]1CCCCO[C@@H](CN(C)CC2CC2)[C@@H](C)CN([C@H](C)CO)C(=O)c2cc(NC(=O)CCCCCC(=O)Nc3ccccc3N)ccc2O1	-2	.	-78	.	.	.	.
O=C(C[C@@H]1C[C@H]2c3cc(NC(=O)C4CCOCC4)ccc3O[C@H]2[C@H](CO)O1)NCc1ccccn1	0	84	3	.	.	.	.
C/C=C/c1ccc([C@@H]2[C@@H](C#N)N(c3ncc(CC)s3)[C@H]2CO)cc1	16	102*	30	96*	17	2	53*
C[C@H]1CN([C@@H](C)CO)C(=O)c2cccc(NC(=O)Nc3ccc(C(F)(F)F)cc3)c2O[C@@H]1CN(C)S(=O)(=O)c1cccs1	-5	85	-8	.	.	.	.
C[C@H]1CN([C@@H](C)CO)S(=O)(=O)c2ccc(C3=CCCC3)cc2O[C@@H]1CN(C)C(=O)C1CCCCC1	-10	105*!	-24	102*!	71	-6	57*!
O=S(=O)(c1cccs1)N1CCCCN2[C@H](C1)[C@H](c1ccc(Br)cc1)[C@@H]2CO	12	109*	-17	100*	23	11	2
O=C(NCC[C@@H]1CC[C@@H](NS(=O)(=O)c2cccc(F)c2)[C@@H](CO)O1)C1CCC1	-1	.	3	.	.	.	.
SMILES	C diff growth	T cruzi growth-1	Pf Dd2 growth	T cruzi growth-2	T cruzi growth-3	3T3 cytotox	3T3 cytotox 2
CCC(=O)N(C)C[C@H]1Oc2cc(C#CCC(C)C)ccc2S(=O)(=O)N([C@@H](C)CO)C[C@@H]1C	-14	87	-23	.	.	.	.
C[C@@H]1CN([C@@H](C)CO)C(=O)c2cc(NC(=O)NC3CCCCC3)ccc2O[C@@H]1CN(C)Cc1ccc(-c2ccccc2)cc1	9	96*	6	100*	101*	54*	65*
COc1cccc(S(=O)(=O)N2CCCCN3[C@@H](CO)[C@H](c4ccc(C#CC5CC5)cc4)[C@@H]3C2)c1	12	107*	4	109*	89	16	105*
C[C@@H]1CN([C@H](C)CO)C(=O)c2cc(NC(=O)Nc3ccc(C(F)(F)F)cc3)ccc2O[C@@H](C)CCCCO[C@@H]1CN(C)S(=O)(=O)c1ccc(Cl)cc1	5	103*	-68	106*	80	2	-6
CCC(=O)N(C)C[C@@H]1Oc2cc(C#Cc3ccccc3)ccc2S(=O)(=O)N([C@H](C)CO)C[C@@H]1C	-7	.	-72	.	.	.	.
C[C@H]1CN([C@@H](C)CO)C(=O)Cc2cc(NC(=O)NC3CCCCC3)ccc2O[C@@H]1CN(C)C(=O)Nc1ccc(F)cc1	-8	.	8	.	.	.	.
O=C(Nc1cccc(F)c1)N1CCCCN2[C@H](CO)[C@H](c3ccc(-c4ccccc4F)cc3)[C@H]2C1	-29	101*	-28	104*	112*	117*	104*
O=C(C[C@H]1CC[C@@H]2[C@H](COC[C@H](O)CN2Cc2nccs2)O1)NCc1ccc(-c2ccccc2)cc1	.	42	-9	.	.	.	.
O=C(C1CCOCC1)N1CC(=O)N2[C@H](C1)[C@@H](c1ccc(/C=C/c3ccccc3)cc1)[C@@H]2CO	-2	.	-14	.	.	.	.
N#C[C@H]1[C@@H](c2ccc(C#Cc3ccc(F)cc3)cc2)[C@H](CO)N1C(=O)C1CCC1	-29	93	-39	.	.	.	.
CC(C)NC(=O)Nc1ccc2c(c1)C(=O)N([C@@H](C)CO)C[C@H](C)[C@@H](CN(C)Cc1ccc(Cl)c(Cl)c1)OCCCC[C@@H](C)O2	18	.	-78	.	.	.	.
